Measurements published in PubChem BioAssay AID1159580 (chemical genetic matrix, 2015).
In all, about 5,500 compounds went through this assay and about 2,000 (36%) were called active. Inconclusive results (about 18%) are left out. Rule as the data show it: active = normalized growth mostly below about 0.91 (no sharp cut-off); inconclusive = no clear call, values can overlap the other calls; inactive = mostly above about 0.92. This is one part of the list.

Test: chemical genetic growth profiling, strain panel (AID 1159580);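 also: tested at 20 µM; growth read once vehicle control cultures reached saturation at 30 °C; 1 = growth at the plate median or of vehicle wells; lower values mean less growth of the strain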
Details: growth OD

Measured: normalized growth

CC(=O)S[C@@H]1CC2=CC(=O)CC[C@]2(C)[C@H]2CC[C@@]3(C)[C@@H](CC[C@@]34CCC(=O)O4)C12 (stereo not given in full)
inactive: S. cerevisiae deletion strains, locus YJR043C, strain POL32, active compounds read low 1.01 | S. cerevisiae deletion strains, locus YJR066W, strain TOR1, active compounds read low 0.981 | S. cerevisiae deletion strains, locus YJR075W, strain HOC1, active compounds read low 1.01 | S. cerevisiae deletion strains, locus YKL009W, strain mrt4, active compounds read low 1.01 | S. cerevisiae deletion strains, locus YKL068W, active compounds read low 1.01 | S. cerevisiae deletion strains, locus YKL085W, strain MDH1 (second series), active compounds read low 1.01 | S. cerevisiae deletion strains, locus YKL085W, strain MDH1, active compounds read low 1.01 | S. cerevisiae deletion strains, locus YKL160W, strain elf1, active compounds read low 1.03 | S. cerevisiae deletion strains, locus YKL190W, strain CNB1, active compounds read low 0.995 | S. cerevisiae deletion strains, locus YKR001C, strain vps1, active compounds read low 1.03 | S. cerevisiae deletion strains, locus YKR026C, strain gcn3, active compounds read low 1.01 | S. cerevisiae deletion strains, locus YKR091W, strain srl3, active compounds read low 1.01 | S. cerevisiae deletion strains, locus YLL001W, strain dnm1, active compounds read low 1.05 | S. cerevisiae deletion strains, locus YLL026W, active compounds read low 1.01 | S. cerevisiae deletion strains, locus YLL041C, strain sdh2, active compounds read low 1.01 | S. cerevisiae deletion strains, locus YLR027C, strain aat2, active compounds read low 1.02 | S. cerevisiae deletion strains, locus YLR039C, strain RIC1, active compounds read low 1.02 | S. cerevisiae deletion strains, locus YLR058C, strain SHM2, active compounds read low 1 | S. cerevisiae deletion strains, locus YLR102C, strain apc9, active compounds read low 1.02 | S. cerevisiae deletion strains, locus YLR113W, strain HOG1, active compounds read low 1.03 | S. cerevisiae deletion strains, locus YLR221C, strain rsa3, active compounds read low 0.984 | S. cerevisiae deletion strains, locus YLR258W, strain gsy2, active compounds read low 0.997 | S. cerevisiae deletion strains, locus YLR262C, strain YPT6 (second series), active compounds read low 1.03 | S. cerevisiae deletion strains, locus YLR262C, strain YPT6, active compounds read low 1.04 | S. cerevisiae deletion strains, locus YLR268W, strain sec22, active compounds read low 1.03 | S. cerevisiae deletion strains, locus YLR320W, strain mms22, active compounds read low 0.975 | S. cerevisiae deletion strains, locus YLR330W, strain CHS5, active compounds read low 1.01 | S. cerevisiae deletion strains, locus YLR342W, strain FKS1 (second series), active compounds read low 1 | S. cerevisiae deletion strains, locus YLR342W, strain FKS1, active compounds read low 1.05 | S. cerevisiae deletion strains, locus YLR357W, strain rsc2, active compounds read low 1.06 | S. cerevisiae deletion strains, locus YLR370C, strain arc18, active compounds read low 1.02 | S. cerevisiae deletion strains, locus YLR371W, strain rom2, active compounds read low 1.03 | S. cerevisiae deletion strains, locus YLR384C, strain iki3, active compounds read low 1.01 | S. cerevisiae deletion strains, locus YLR418C, strain cdc73, active compounds read low 1.03 | S. cerevisiae deletion strains, locus YML016C, strain PPZ1, active compounds read low 1 | S. cerevisiae deletion strains, locus YML032C, strain rad52, active compounds read low 1.02 | S. cerevisiae deletion strains, locus YML120C, strain ndi1, active compounds read low 1.02 | S. cerevisiae deletion strains, locus YML124C, strain tub3, active compounds read low 1.04 | S. cerevisiae deletion strains, locus YMR058W, strain fet3, active compounds read low 1.01 | S. cerevisiae deletion strains, locus YMR078C, strain ctf18, active compounds read low 1.03 | S. cerevisiae deletion strains, locus YMR125W, strain sto1, active compounds read low 1.01 | S. cerevisiae deletion strains, locus YMR129W, active compounds read low 1.01 | S. cerevisiae deletion strains, locus YMR205C, strain PFK2, active compounds read low 1.02 | S. cerevisiae deletion strains, locus YMR223W, strain ubp8, active compounds read low 1.03 | S. cerevisiae deletion strains, locus YMR231W, strain pep5, active compounds read low 1.01 | S. cerevisiae deletion strains, locus YMR307W, strain GAS1, active compounds read low 0.999 | S. cerevisiae deletion strains, locus YNL067W, strain RPL9B, active compounds read low 1.01 | S. cerevisiae deletion strains, locus YNL071W, strain lat1, active compounds read low 1.01 | S. cerevisiae deletion strains, locus YNL183C, strain NPR1, active compounds read low 0.977 | S. cerevisiae deletion strains, locus YNL209W, strain ssb2, active compounds read low 1.01 | S. cerevisiae deletion strains, locus YNL233W, strain BNI4, active compounds read low 1.01 | S. cerevisiae deletion strains, locus YNL248C, strain rpa49, active compounds read low 0.97 | S. cerevisiae deletion strains, locus YNL250W, strain rad50, active compounds read low 1.02 | S. cerevisiae deletion strains, locus YNL271C, strain bni1, active compounds read low 1.04 | S. cerevisiae deletion strains, locus YNL298W, strain CLA4, active compounds read low 1.04 | S. cerevisiae deletion strains, locus YNL307C, strain MCK1, active compounds read low 1.04 | S. cerevisiae deletion strains, locus YNL322C, strain KRE1 (second series), active compounds read low 1 | S. cerevisiae deletion strains, locus YNL322C, strain KRE1, active compounds read low 1 | S. cerevisiae deletion strains, locus YNR049C, strain mso1, active compounds read low 1.01 | S. cerevisiae deletion strains, locus YNR052C, strain pop2, active compounds read low 1.02 | S. cerevisiae deletion strains, locus YOL006C, strain TOP1, active compounds read low 0.994 | S. cerevisiae deletion strains, locus YOL012C, strain htz1 1.16 | S. cerevisiae deletion strains, locus YOL147C, strain pex11, active compounds read low 1.02 | S. cerevisiae deletion strains, locus YOR001W, strain rrp6, active compounds read low 1.03 | S. cerevisiae deletion strains, locus YOR061W, strain CKA2, active compounds read low 1 | S. cerevisiae deletion strains, locus YOR069W, strain VPS5, active compounds read low 1 | S. cerevisiae deletion strains, locus YOR070C, strain gyp1, active compounds read low 0.996 | S. cerevisiae deletion strains, locus YOR080W, strain dia2, active compounds read low 1.03 | S. cerevisiae deletion strains, locus YOR083W, strain WHI5, active compounds read low 1 | S. cerevisiae deletion strains, locus YOR106W, strain vam3, active compounds read low 1.04 | S. cerevisiae deletion strains, locus YOR136W, strain idh2, active compounds read low 1.03 | S. cerevisiae deletion strains, locus YOR144C, strain elg1, active compounds read low 1.01 | S. cerevisiae deletion strains, locus YOR184W, strain ser1, active compounds read low 1.03 | S. cerevisiae deletion strains, locus YOR231W, strain MKK1, active compounds read low 1.02 | S. cerevisiae deletion strains, locus YOR265W, strain rbl2, active compounds read low 1.01 | S. cerevisiae deletion strains, locus YOR270C, strain vph1, active compounds read low 0.968 | S. cerevisiae deletion strains, locus YOR290C, strain snf2, active compounds read low 0.977 | S. cerevisiae deletion strains, locus YOR316C, strain cot1, active compounds read low 1.03 | S. cerevisiae deletion strains, locus YPL051W, strain arl3, active compounds read low 1.01 | S. cerevisiae deletion strains, locus YPL078C, strain atp4, active compounds read low 1.04 | S. cerevisiae deletion strains, locus YPL106C, strain sse1, active compounds read low 0.985 | S. cerevisiae deletion strains, locus YPL240C, strain hsp82, active compounds read low 1 | S. cerevisiae deletion strains, locus YPL241C, strain CIN2, active compounds read low 1 | S. cerevisiae deletion strains, locus YPL256C, strain CLN2, active compounds read low 1.09 | S. cerevisiae deletion strains, locus YPR119W, strain clb2, active compounds read low 1.03 | S. cerevisiae deletion strains, locus YPR141C, strain kar3, active compounds read low 1.03 | S. cerevisiae deletion strains, locus YPR163C, strain tif3, active compounds read low 1.04 | S. cerevisiae deletion strains, locus YPR167C, strain met16, active compounds read low 1.03 | S. cerevisiae deletion strains, strain wtn01, active compounds read low 1.03 | S. cerevisiae strains, strain wild type, active compounds read low 1
